# TDP1 cell CPT = growth inhibition of DT40 Tdp1-/-;hTDP1 cells with camptothecin (screen for TDP1 inhibitors); chicken DT40 Tdp1-/-;hTDP1 cells + 20 nM CPT, ATP luminescence, 48 h; 420,000 tested, 12% active; AID 686979; Potency, µM (highest dose often 46.2 µM), inactives show at the top dose activity change, negative = growth inhibition, actives largely listed as inhibitors; further: potency means the concentration at half of the fitted maximal effect; nearly all actives have a fitted effect of over 55% in size
#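 Chicken DT40 Tdp1-/- cells stably complemented with human TDP1 were seeded at 400 cells/well in medium containing 20 nM camptothecin, exposed to pin-transferred compounds, and grown at 37 °C for at least 48 hr. Viability was read as ATP luminescence.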
# HT1080-NT tox = kills 2HG-producing HT-1080-NT fibrosarcoma cells. HT-1080-NT fibrosarcoma viability, CellTiter-Glo ATP luminescence, 48 h. Potency, µM (doses to about 46.1 µM), for the others: at the highest dose activity, negative = less viability, most hits filed as cytotoxic. 360,000 tested, 1.6% active. AID 686970;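 further: NT is the 2HG producing partner of a matched IDH1 knockdown line; potency means the concentration at half of the fitted maximal effect; 0% = DMSO-treated cells and -100% = media-only wells without cells; nearly all actives have a fitted effect of over 55% in size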
#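 Toxicity toward the 2HG-producing NT line was scored as %Activity, normalised to DMSO and no-cell wells, from CellTiter-Glo luminescence after 48 hours' treatment.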
# HT1080 IDH1KD tx = kills HT-1080 cells with IDH1 knockdown; HT-1080 IDH1 knockdown viability, ATP luminescence, 48 h; Potency, µM (highest dose often 46.1 µM), for inactives: top-dose activity, negative = toxicity, hits mostly cytotoxic; 360,000 tested, 2% active; AID 686971;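 further: potency means the concentration at half of the fitted maximal effect; 0% = DMSO wells and -100% = cell-free medium wells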
#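 Using the IDH1-knockdown HT-1080 line run in the same batch and compound series as the NT line, viability after 48 h at 37 °C was determined by CellTiter-Glo luminescence and expressed as % activity.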
# IL-1B inflam inh = inflammasome signaling inhibition, IL-1 beta readout | THP-1 LPS/ATP IL-1B secretion, AlphaLISA, 16 h; active compounds read low | activity change, % at 57.5 µM | 360,000 tested, 4.7% active; in the data active means activity change below about -50%; inconclusive means mostly about -30% to -49%
#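 Secreted IL-1B measured by AlphaLISA bead assay after 16 h compound exposure of THP-1 cells; compounds (final up to 57.5 uM) added 1 h before LPS (250 ng/mL) and ATP (1.25 mM) stimulation; lower signal means less secretion.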
# DT40 TDP1 no CPT = qHTS for Inhibitors of human tyrosyl-DNA phosphodiesterase 1 (TDP1): qHTS in cells in absence of CPT. 420,000 tested, 15% active. AID 686978, 2013. Potency, µM (doses to about 46.2 µM), without a hit: at the top dose activity change, negative = growth inhibition, actives largely listed as inhibitors. DT40 Tdp1-/- hTDP1 cells, no CPT, ATP luminescence, 48 h; further: potency means the concentration at half of the fitted maximal effect; nearly all actives have a fitted effect of over 55% in size
#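 Luminescent ATP content (CellTiter-Glo) served as the growth readout. Knockout chicken DT40 cells expressing human TDP1 were exposed to compounds without camptothecin for a minimum 48 hr at 37 °C.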
# Numbers without * were called inactive; u = inconclusive; x = no result given; [ ] = remark or other dose. An excerpt weighted towards active compounds, which were near 19% of everything screened. Unless noted, the call rests on the fitted dose curve; in most records, active means well fitted curve in the direction sought with a large enough effect; inconclusive means small, poorly fitted or top-dose-only effect, or another doubt; inactive means no such curve, though single readings can be large; an effect the other way counts as inactive or inconclusive. Unless noted, on the % scale 0 is the no-effect control and ±100 the full control effect.
SMILES,TDP1 cell CPT,HT1080-NT tox,HT1080 IDH1KD tx,IL-1B inflam inh,DT40 TDP1 no CPT
CCOC(=O)C1=CCC(c2ccco2)N(S(=O)(=O)c2ccc(C)cc2)C1 (stereo unspecified),u,-24%,-19%,55,u
COc1ccc(Cl)cc1NC(=O)NCC1CCN(C(=O)OC(C)(C)C)CC1,-7%,-18%,-31%,-55*,-15%
O=[N+]([O-])c1ccc(Cl)c(CN2CCN(c3ncc(Cc4ccccc4)cn3)CC2)c1,23µM*,-20%,-22%,15,16µM*
Cc1ccc(NC(=S)N(CCCN2CCOCC2)Cc2ccco2)cc1,-2%,-5%,2%,-20,5%
C=CCC[C@@H](Cc1ccc(F)cc1)C(=O)OCCNC(=O)[C@@H](CC=C)CC(=O)N(CCO)Cc1ccccc1,21µM*,-13%,-8%,-61*,21µM*
Cc1ccc(NC(=O)Nc2ccccc2C(N)=O)cc1,u,-1%,21%,0,u
Cc1ccc(C(=O)N/C(=C\c2ccc(-c3ccc(Cl)cc3)o2)C(=O)NCCCN(C)C)cc1,12µM*,29µM*,13µM*,-67*,12µM*
C=CCNC(=O)c1c(C(F)(F)F)nn(C)c1Cl,0%,3%,4%,17,-7%
NC(=O)CSc1nc2scc(-c3ccc(Cl)cc3)c2c(=O)n1Cc1ccccc1,9.2µM*,-25%,-10%,55,8.2µM*
O=C(CN1CCN(c2ccccc2)CC1)Nc1ccc2c(c1)OCCO2,-5%,14%,1%,0,4%
CCCCNC(=S)N1CCn2cccc2C1c1ccccc1 (stereo unspecified),u,-24%,-16%,2,u
CCOc1ccc(CC(=O)N2N=C(C)CC2(O)C(F)(F)F)cc1 (stereo unspecified),18µM*,9%,8%,-8,5.8µM*
Cn1c(=O)c2c(n3cnnc13)-c1ccccc1CC21CCCC1,u,-2%,-4%,-12,15µM*
COC(=O)c1ccc(OCC(O)CN2C(=O)c3ccccc3C2=O)cc1 (stereo unspecified),8%,9%,25%,-3,3%
COCCNc1nc(-c2ccccc2)nc2ccccc12,3%,-26%,-12%,-9,u
CCOC(=O)C1=CCN(S(=O)(=O)c2ccccc2F)C1c1ccccc1 (stereo unspecified),u,8%,6%,47,16µM*
COc1ccc(C(=O)NCC(=O)OCc2cccc(Br)c2)cc1,1%,4%,13%,19,-4%
Cc1n[nH]c(C)c1CCCCOc1ccccc1F,-28%,-6%,-17%,u,u
Cc1ccc(NC(=S)N(CCN2CCCCC2)Cc2ccco2)cc1,u,15%,11%,u,16µM*
COc1ccc(/C=N/NC(=O)c2cc3cc(OC)c(OC)cc3[nH]2)cc1,u,-1%,8%,-51*,-24%
Cc1c(C#N)c(NC(=O)CCl)n(Cc2ccccc2)c1C,2.6µM*,u,1.6µM*,-57*,2.6µM*
Cc1ccc2nc(SCC(=O)N3CCN(c4ccccc4)CC3)[nH]c2c1,-28%,-9%,-11%,-14,u
Cc1ccc(CN2CCSc3ccc(C(=O)N4CCOCC4)cc32)cc1,u,-1%,-1%,-19,-19%
COC(=O)c1oc2ccccc2c1NC(=O)/C=C/C(=O)O,-8%,25%,20%,1,-2%
O=C(NCc1ccccc1)C1=C[C@H](c2csc3ccccc23)C[C@H](OCCCCO)O1,16µM*,-5%,-12%,-25,18µM*
SMILES,TDP1 cell CPT,HT1080-NT tox,HT1080 IDH1KD tx,IL-1B inflam inh,DT40 TDP1 no CPT
Cc1cccc2c1-c1sc(C(=O)Nc3cccc([N+](=O)[O-])c3C)cc1CO2,u,-10%,-2%,-52*,23µM*
Cc1ccccc1NC(=O)c1sc(NC(=O)COc2ccccc2)c(C#N)c1C,u,-9%,-5%,2,18µM*
Cc1cc(S(=O)(=O)N2CCOCC2)ccc1F,-12%,11%,13%,10,-7%
Cc1ccccc1OCC(=O)OC(C)C(=O)NC1CCCC1 (stereo unspecified),5%,0%,-2%,0,-7%
COc1ccc(-c2cc(C(=O)N(C)Cc3ccc(F)cc3)c3ccccc3n2)cc1OC,23µM*,-3%,-1%,-8,u
CCOC(=O)Cn1c(=O)c2c(nc(Br)n2Cc2ccc(Cl)cc2)n(C)c1=O,13µM*,4%,-12%,18,9.2µM*
Cc1cccc(Oc2nc3ccccn3c(=O)c2/C=C(\C#N)C(=O)NC2CCS(=O)(=O)C2)c1C (stereo unspecified),u,-10%,-17%,-99*,u
NC1=NC[C@H](Cc2ccc(O)cc2)N1CCc1cccc(F)c1,-16%,3%,2%,-6,u
OCCOCCn1c(C2CCCN2c2nc(-c3ccc(F)cc3)cs2)nc2cc(Cl)c(Cl)cc21 (stereo unspecified),u,u,u,-54*,21µM*
COC(=O)c1ccccc1NC(=O)CN1CCN(C23CC4CC(CC(C4)C2)C3)CC1,29µM*,3%,-2%,7,u
C/C(=N\Nc1nc2ccccc2[nH]1)c1ccc(N2CCOCC2)cc1,u,u,u,-96*,16µM*
CC(O)CNCCCCOc1ccc(OCc2ccccc2)cc1 (stereo unspecified),23µM*,u,-24%,-56*,u
COc1cc2c(Nc3ccc(Br)cc3F)ncnc2cc1OCC1CCN(C)CC1,4.7µM*,x,x,x,4.7µM*
COc1ccc(CN2CCNC(=O)C2CC(=O)N(C)Cc2ccon2)c(F)c1 (stereo unspecified),7%,-8%,5%,-2,5%
CCc1ccc(S(=O)(=O)Nc2ccc(O)c3ccccc23)cc1,6.5µM*,-19%,-8%,-16,6.5µM*
CNC(=O)COc1coc(CN2CCN(c3ccccc3OC)CC2)cc1=O,9%,15%,1%,25,7%
CCC(=O)N1CCCC(C(=O)NCc2ccc(C(C)C)cc2)CC1 (stereo unspecified),6%,0%,0%,29,-7%
COc1ccccc1-c1sc2cc3c(cc2c1C#Cc1ccccn1)OCO3,u,-5%,-8%,16,u
NC(COCc1ccccc1)c1csc(Nc2ncccn2)n1 (stereo unspecified),-6%,-28%,-19%,-24,u
CCOC(=O)C(C)(C)Sc1ncnc2nc[nH]c12,u,5%,-1%,-20,-10%
CC(Oc1ccc(Cl)cc1)c1ccc(C#N)c(=O)[nH]1 (stereo unspecified),-11%,-6%,-6%,-5,-5%
Cc1ccc(C(=O)NCCc2nnc3n2CCN(Cc2ccc4ccccc4c2)CC3)c(C)c1,7%,x,x,x,u
NS(=O)(=O)c1ccc(CCNC(=O)c2ccc(C#CC3(O)CCCCC3)cc2)cc1,21µM*,u,u,-8,2.6µM*
O=C(COC(=O)c1c(F)cccc1F)NCCNC(=O)COC(=O)c1c(F)cccc1F,2%,13%,19%,14,1%

# Screening results: PubChem, National Center for Advancing Translational Sciences (NCATS)
